# In all, about 52,000 compounds went through this assay and about 1,700 (3.3%) were called active. This excerpt belongs to a sample that is enriched for actives. Values without a mark were called inactive. No stated cut-off is given here; in the data, active means survival mostly below about 52% (no sharp cut-off); inactive means mostly above about 56%.
# Tested on: Wild type
# Test: S. aureus survival, RN4220 and DeltatarO strains – OD600, teichoic acid synthesis inhibitors, primary screen (AID 463173)
# Details: S. aureus RN4220 wild type/DeltatarO growth, OD600, 18 h, active compounds read low, screened at 18.75 µg/mL (by protocol)
row,Structure (SMILES),survival
1,CCc1nc2ccccc2n1CCCCOc1cccc(C)c1,12% (active)
2,Cc1cccc(N2CCN(C(=O)CCS(=O)(=O)c3ccc4c(c3)CC(=O)N4C)CC2C)c1 (stereo not given),-4% (active)
3,Cc1ccc(CNC(=O)c2cc(Sc3ccc(F)cc3F)nc3ccccc23)cc1,94%
4,CCOC(=O)CC(=O)CSc1nc2ccccc2c(=O)n1CCc1ccc(S(N)(=O)=O)cc1,71%
5,COc1ccccc1N1CCN(c2ncnc3c2cnn3-c2ccc(C)cc2)CC1,63%
6,Cc1ccc(NC(=O)c2cc(S(=O)(=O)NC3CCCCC3)ccc2F)cc1Cl,-6% (active)
7,CCC1CN(C(=O)N2CCC(C(=O)NCc3cccc(OC)c3OC)CC2)c2cc(C)ccc2O1 (stereo not given),106%
8,CCOC(=O)c1ccc(N=C2NC(=O)/C(=C/c3ccc(N4CCOCC4)cc3)S2)cc1,107%
9,COc1ccc(S(=O)(=O)N(CC(=O)N2CCC(C)CC2)c2ccc(C)cc2)cc1,89%
10,CCC(=O)N1CCc2cc(CNS(=O)(=O)c3cccs3)ccc21,89%
11,Cn1c(SCCN2CCCC2)nnc1-c1ccncc1,112%
12,Cc1cccc(NC(=O)CSc2nc3ccccc3nc2N2CCOCC2)c1C,65%
13,Cc1ccccc1C(=O)Nc1c(C)nc(Nc2ccccc2)nc1Nc1ccccc1,94%
14,O=C1CS(=O)(=O)C2(C(=O)N(Cc3ccccc3)c3ccccc32)N1c1ccccc1 (stereo not given),132%
15,CC(C)(C)OC(=O)N1CCC(c2c(C(=O)NCc3cccs3)cnn2-c2cccc(F)c2)CC1,-6% (active)
16,CC(C)Oc1ccc(CNC(=O)c2ccc(NC(=O)N3CCSc4ncccc43)cc2)cc1,1% (active)
17,CCOC(=O)c1cnc2ccc(OCC)cc2c1Nc1cc(Cl)c(OC)cc1OC,60%
18,Cc1cc(-c2ccc(C)c(S(=O)(=O)Nc3ccccn3)c2)on1,73%
19,COc1ccc(OC)c2sc(N3CCN(C(=O)c4ccco4)CC3)nc12,76%
20,CCC(=O)N1CCN(C(=O)CC)C1c1ccccc1,99%
21,CN(C)c1ccc(-c2nc(-c3cccs3)c(-c3cccs3)[nH]2)cc1,65%
22,Cc1ccc(C)c(Cn2c3ccccc3c3cnn(CC(=O)NCCC4=CCCCC4)c(=O)c32)c1,82%
23,COc1ccc(-c2nc3ccccc3o2)cc1NC(=O)CSc1ccc(Cl)cc1,73%

row,Structure (SMILES),survival
1,COC(=O)c1ccc(NC(=O)c2cccc3c2C(=O)N(C2CCCCC2)C3)cc1,88%
2,Cc1ccc2cc(CN(CC3CCCO3)C(=O)C(F)(F)F)c3nnnn3c2c1C (stereo not given),115%
3,Cc1ccc(CN2c3ccccc3-c3nc(SCC(=O)NCCc4ccccc4)ncc3S2(=O)=O)cc1,14% (active)
4,CCc1ccc(C(=O)c2cn(CC(=O)Nc3ccc(OC)cc3)c3cc4c(cc3c2=O)OCCO4)cc1,89%
5,COc1ccc(NC(=O)CSc2ncc3c(n2)-c2cc(Cl)ccc2N(Cc2ccccc2F)S3(=O)=O)cc1,65%
6,O=C(Nc1cccc2cccnc12)c1cccc2ccccc12,1% (active)
7,Cc1ccc(CNC(=O)Cn2c(=O)ccc3cc(S(=O)(=O)N4CCC(C)CC4)ccc32)cc1,10% (active)
8,O=C1CC(c2ccccc2)Sc2ccccc2N1Cc1ccccc1F (stereo not given),96%
9,CCOc1ccc(C(=O)Nc2cccc(C(=O)OCc3cc(=O)n4nc(C5CC5)sc4n3)c2)cc1,51%
10,Cc1nc2ccccc2n1C(C)c1ccccc1 (stereo not given),111%
11,CCCCN(C)CC(O)Cn1cc(/C=C/C(=O)c2ccc(OC)c(OC)c2)c2ccccc21 (stereo not given),87%
12,COCCNC(=O)Cn1cc(/C=C(\C#N)C(N)=O)c2ccccc21,114%
13,Cc1oc(-c2ccc(Cl)cc2)nc1CN1CCCC(C(=O)NCCc2ccc(Cl)cc2)C1 (stereo not given),86%
14,Cc1ccc(-n2c(-c3ccc(Br)cc3)nc3c(cnn3-c3ccccc3)c2=O)cc1,66%
15,COc1cc2nc(C3CCC3)n(NC(=O)c3ccccc3C)c(=O)c2cc1OC,115%
16,COC(=O)c1cc2c(ccn2-c2ccc(F)cc2)n1Cc1ccccc1,88%
17,CN(C(=O)CSc1nc2ccc(NC(=O)c3ccccc3)cc2s1)c1ccccc1,77%
18,CCOc1cc(C2CC(=O)Nc3c2c(C)nn3-c2nc(C)cc(C)n2)ccc1O (stereo not given),83%
19,COc1ccc(O)c(-c2cn[nH]c2-c2cccs2)c1,105%
20,COc1ccc2c(Sc3ccccc3)c(C(=O)NCCCN3CCCCC3)[nH]c2c1,73%
21,CC1CCN(C(=O)CS(=O)(=O)Cc2ccccc2)CC1,102%
22,Cc1nn(-c2ccccc2)c2sc(C(=O)Nc3ccc(Cl)cc3Cl)cc12,72%
23,CN(C)c1ncnc(Cl)c1N,101%

row,Structure (SMILES),survival
1,Cc1cccc(CN2CCC(CNC(=O)c3c(C)oc4ncnc(N5CCCCC5)c34)CC2)c1,98%
2,COc1ccc(-c2nc(CN3CCC(C(=O)NCCCOC(C)C)CC3)c(C)o2)cc1OC,80%
3,Cc1cccc(NC(=O)CN2c3ccccc3S(=O)(=O)c3ccccc32)c1C,-3% (active)
4,COc1ccc(OC)c(NC(=O)c2cc(=O)c3c(C)cc(C)cc3o2)c1,87%
5,CCOC(=O)c1cccnc1SCC(=O)N(CC)c1cccc(C)c1,70%
6,CCc1ccc(-c2nc3cc(NC(=O)c4cc5ccccc5cc4OC)ccc3o2)cc1,14% (active)
7,Cc1ccc(NS(=O)(=O)c2ccc3c(c2)NC(=O)CCS3)cc1C,63%
8,CCn1ccc2cc(S(=O)(=O)N3CCCN(C(=O)Nc4ccc(C)cc4Cl)CC3)ccc21,63%
9,O=C(NCc1ccc2c(c1)CCN2C(=O)c1ccc(Cl)cc1)c1cccc(F)c1,55%
10,COc1cc(-c2ccno2)ccc1S(=O)(=O)N1CCN(c2ccccc2)CC1,71%
11,CC(C(=O)Nc1ccc(OC(F)(F)F)cc1)N1Cc2ccccc2C1=O (stereo not given),-3% (active)
12,Cc1cccc(NC(=O)CSc2nc3c([nH]c4ccccc43)c(=O)n2-c2ccc(F)cc2)c1C,22%
13,O=C(NCc1ccccc1)c1nc(S(=O)(=O)Cc2ccc(F)cc2)ncc1Cl,-5% (active)
14,Oc1ccc(/C=C/c2nc(-c3ccccc3O)n(-c3ccccc3)n2)c(O)c1,-1% (active)
15,CC(C)c1ccc(C(=O)Nc2cccc3cccnc23)cc1,-3% (active)
16,CCOc1ccc(-n2c(-c3ccc(Br)cc3)cc3c2CC(C)(C)CC3=O)cc1,8% (active)
17,CCc1ccc(-c2cc(C)no2)cc1S(=O)(=O)Nc1ccc(C)cn1,14% (active)
18,CCOC(=O)c1ccc(N2C(=O)c3[nH]nc(-c4ccc(OC)cc4)c3C2c2ccc(C)cc2)cc1 (stereo not given),89%
19,CCOc1ccc(NC(=O)CSc2nnc3scc(-c4ccccc4)n23)cc1,48%
20,Cc1c(C(=O)OC(C)C)sc(NC(=O)C2c3ccccc3Oc3ccccc32)c1C(=O)OC(C)C,87%
21,CCN(Cc1ccccc1)Cc1c(O)ccc2c(=O)c(-c3ccccc3Cl)coc12,73%
22,COc1ccc(OC)c(CNCc2c(C(=O)O)n(Cc3ccccc3)c3cc(OC)ccc23)c1,84%
23,CCOC(=O)c1cccc(NC(=O)NCCc2c(C)nn(C)c2C)c1,63%

row,Structure (SMILES),survival
1,Cc1ccnc(NC(c2cc(C)ccc2O)c2ccc3cccnc3c2O)c1 (stereo not given),3% (active)
2,Cc1ccc(S(=O)(=O)c2nc(-c3ccc(Cl)cc3)oc2N2CCCCCC2)cc1,30%
3,Cc1nnc(SCCCN2C(=O)c3ccccc3C2=O)o1,105%
4,CCOC(=O)c1cccc(NC(=O)N2CC(CC)Sc3ccccc32)c1 (stereo not given),84%
5,Cc1ccc(N2C(=O)CS(=O)(=O)C23C(=O)N(Cc2cccc(F)c2)c2ccccc23)cc1Cl (stereo not given),75%
6,Cc1nn2c(C)c(C(=O)NCc3cccc(Br)c3)cnc2c1-c1ccccc1,53%
7,CCOc1ccc(C(=O)/C=C/c2cn(CC(O)CN3CCc4ccccc43)c3ccccc23)cc1 (stereo not given),69%
8,CCCCN(C)CC(O)Cn1cc(/C=C/C(=O)c2ccc(Br)cc2)c2ccccc21 (stereo not given),15% (active)
9,CCOC(=O)c1ccc(N2C(=O)c3n[nH]c(-c4ccco4)c3C2c2ccc(C)cc2)cc1 (stereo not given),32%
10,CN1CCN(C(=O)C(=O)Nc2c3c(nn2-c2ccc(Cl)cc2)CSC3)CC1,71%
11,Clc1ccccc1Cn1c(-c2cccs2)nc2ccccc21,-3% (active)
12,Nc1ccc(S(=O)(=O)N2CCSC2C(=O)O)cc1 (stereo not given),101%
13,CCOc1ccc(CCNC(=O)c2cn(-c3cccc(OC)c3)c(=O)c3ccccc23)cc1,87%
14,Cc1cc(C)n2nc(CNS(=O)(=O)c3ccc(F)cc3)nc2n1,88%
15,Fc1ccc(C(NCCc2ccc(Cl)cc2)c2nnc(-c3ccccc3)o2)c(Cl)c1 (stereo not given),3% (active)
16,CCCCN(C)C(=O)Cn1c(SCC(=O)Nc2ccc(C)c(C)c2)nc2ccccc21,14% (active)
17,CCn1c2ccccc2c2cc(CN3CCN(Cc4ccco4)CC3)ccc21,104%
18,O=C(c1cccn1-c1nnc(N2CCCCC2)s1)N1CCN(c2ccc(Cl)cc2)CC1,73%
19,O=C(NCc1ccccc1Br)c1ccc(-n2cnc3cccnc32)cc1,152%
20,Cc1ccc(N(C)C(=O)c2noc3c2CCCCC3)cc1C,73%
21,Cc1oc(-c2ccc(Cl)cc2)nc1CN1CCCC(C(=O)NCc2ccccc2)C1 (stereo not given),88%

# From PubChem BioAssay AID463173 (ICCB-Longwood Screening Facility, Harvard Medical School, 2010)
